# Compounds without any hit were thinned out: in the full panel of roughly 83,000, 20% have a hit.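 How to read the values: 0–100, growth inhibition (40 = 60% inhibited); 0, no net growth; -100 to 0, cell death (-40 = 40% of starting cells died; -100 = all dead).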 A number with no mark means an inactive call. Calls of active or inactive are those of the source. The calls were made as follows: active = growth percent below 10; inactive = the rest.
# Experiments:
# Assay in all cases: NCI-60 one-dose screen, 48 h (100 = growth as untreated, 0 = no growth, -100 = all killed)
# Conditions in all cases: 10 µM unless noted
# T-47D breast = system: T-47D breast
# BT-549 breast = system: BT-549 breast
# MDA-MB-435 melanoma = system: MDA-MB-435 melanoma
# SW-620 colon = system: SW-620 colon
# MCF7 breast = system: MCF7 breast
# HCT-116 colon = system: HCT-116 colon
# HCC-2998 colon = system: HCC-2998 colon
# KM12 colon = system: KM12 colon
SMILES,growth (T-47D breast),growth (BT-549 breast),growth (MDA-MB-435 melanoma),growth (SW-620 colon),growth (MCF7 breast),growth (HCT-116 colon),growth (HCC-2998 colon),growth (KM12 colon)
CCC1N=C(N)N=C(N)N1c1ccc(Cl)cc1 (stereo not drawn),95.7%,100%,79.5%,72.3%,91.3%,61.1%,95.4%,97.4%
O=[N+]([O-])c1ccc(N=Nc2c(NNc3ccc([N+](=O)[O-])cn3)cc(S(=O)(=O)O)c3ccccc23)nc1,90.9%,81.7%,90%,83.1%,85.9%,69.6%,87.1%,87.6%
COc1nccc2c(Sc3ccccc3)nc(N)nc12,107%,85.9%,110%,109%,91.9%,97.6%,106%,113%
COc1cc(NC(=O)CSc2nc3ccc(Cl)cc3c(=O)n2Cc2ccccc2)cc(OC)c1OC,55.7%,31.2%,78.2%,81.6%,70.2%,51.6%,90.5%,51.5%
CC(=O)CC(c1ccc([N+](=O)[O-])cc1)c1c(O)c2ccccc2oc1=O (stereo not drawn),95.7%,88.5%,103%,101%,102%,101%,105%,98.5%
CCCCCCCCCCCCCCCCCC1=NCCN1CCO,95%,91.5%,101%,65.2%,74.3%,65.1%,61.3%,–
COc1ccc2nc(-c3ccc(-c4noc(-c5ccc(Cl)cc5)n4)cc3)[nH]c2c1,67.3%,74.8%,60.2%,49.6%,46.4%,51.3%,93.6%,53.3%
O=C(/C=C/c1ccccc1)c1c[nH]c2ccccc2c1=O,17.3%,-4.65% (active),-18.4% (active),-6.91% (active),10.6%,0.346% (active),51.3%,1.5% (active)
COc1cc(OC)c(C(=O)/C=C/c2cccc(OC(C)=O)c2)cc1CC=C(C)C,52.3%,81.8%,73.6%,35.5%,44.6%,47.1%,72.9%,68.8%
CCOC(=O)c1ccc2c(c1)[n+](=O)c(C(=O)c1ccc3ccccc3c1)c(C(F)(F)F)n2[O-],-91.1% (active),-48.5% (active),-78% (active),-89.6% (active),-93.1% (active),-100% (active),-97.6% (active),-92% (active)
O=C(NNC(=O)c1cccc(Cl)c1)c1ccccc1,103%,111%,103%,106%,105%,107%,105%,111%
C=CCCCCOc1cccc(/C=C2\N=C3SCCCN3C2=O)c1,-2.85% (active),94.4%,106%,103%,88.9%,86.2%,100%,98.4%
COc1ccc(-c2conc2-n2nc(-c3ccccc3)nc2-c2ccccc2)cc1,102%,104%,105%,104%,89.1%,97.2%,105%,110%
COc1cccc(-c2nc3sccn3c2-c2ccnc(NCCN3CCCNS3(=O)=O)n2)c1,95.3%,113%,54.1%,127%,100%,74.6%,118%,103%
CCN(CC)CCCC(C)Nc1c(-c2ccccc2)cnc2cc(Cl)ccc12 (stereo not drawn),-44.9% (active),87.4%,38.2%,70.3%,59.1%,36.2%,73.4%,65.3%
COc1ccc(-c2ccc(-c3ccc(C(=N)N)s3)s2)cc1,-64% (active),-81.3% (active),-78.1% (active),-69.1% (active),-50.1% (active),-47.8% (active),-81% (active),-86.8% (active)

SMILES,growth (T-47D breast),growth (BT-549 breast),growth (MDA-MB-435 melanoma),growth (SW-620 colon),growth (MCF7 breast),growth (HCT-116 colon),growth (HCC-2998 colon),growth (KM12 colon)
Nc1c(C(=O)C[C@@H](N)CO)ccc2c1C(=O)CCO2,33.6%,41.9%,68.3%,5.93% (active),22.5%,37.9%,-5.53% (active),20.1%
CS(=O)(=O)c1ccc(C(=O)Nc2ccc(Cl)c(-c3ccccn3)c2)c(Cl)c1,16.6%,11.8%,14.1%,20.8%,20.4%,11.7%,5.78% (active),13.7%
COc1cnc2c(c1)C(=O)c1c-2n(CCCN2CCN(C)CC2)c(=O)c2cc(Cl)ccc12,8.74% (active),56.5%,38%,1.45% (active),20.8%,32%,66.8%,45.5%
Cc1ccc(Nc2cc(Cl)c([N+](=O)[O-])cc2[N+](=O)[O-])cc1,1.27% (active),31.3%,10.2%,9.72% (active),25.9%,7.86% (active),42.4%,45.9%
COc1ccc(/C=C/C(=O)CCC(=O)O)cc1OC,93.1%,109%,106%,105%,97.1%,104%,125%,103%
CC(C)(C)[Si](C)(C)OC1[C@@H](O[Si](C)(C)C(C)(C)C)[C@@H](CNC(=O)NC(=O)NC(=O)CCl)O[C@H]1n1cnc2c(NC(=O)Nc3ccccc3)ncnc21 (stereo partly drawn),77%,71.7%,76.3%,85.4%,37.8%,17.6%,–,–
C[C@@H]1N=C(c2ccc3ccccc3c2)Nc2nc3ccccn3c2C1=O,41.7%,35.1%,-24.7% (active),26.3%,25.2%,18.3%,77%,30.3%
COc1cc2c(=O)n(CCCN(C)C)c3c4cc[nH]c4ncc3c2cc1OC,63.9%,72.5%,51%,24.9%,15.5%,16.8%,55.7%,19.2%
COC1(OC)C2(Cl)CCC1(Cl)C(Cl)=C2Cl,98.3%,117%,99.9%,120%,98%,105%,103%,106%
Cc1ccc(Nc2cccc3ccccc23)cc1,65.1%,103%,29.7%,77.7%,38.4%,80.7%,88.1%,59.4%
O=C(CC(=O)c1cccc(Cl)c1)c1cccc(Cl)c1,37.2%,47.6%,47.9%,30.7%,25.4%,19.8%,35%,41.9%
O=C(NO)c1ccc(CNc2cccc3nc(C4CC4)n(-c4ccccc4)c(=O)c23)cc1,22.9%,64%,10.3%,0.537% (active),27.6%,-22.1% (active),36%,8.66% (active)
Nc1c(Br)cc2c(c1Br)Cc1cc(Cl)ccc1-2,66%,128%,102%,98.2%,80.6%,97.1%,102%,98.7%
Cc1cc(C#Cc2ccc(C(C)(C)C)cc2)ccc1-n1c(/C=C/c2c(Cl)cccc2Cl)nc2ccccc2c1=O,82.5%,105%,98%,85.5%,85.9%,89.2%,99.3%,98.6%
Cc1ccc(NC(=O)c2sc3nc4c(cc3c2N)C(=O)CCC4)cc1Cl,105%,115%,99.2%,113%,102%,105%,103%,116%
C=CC(=O)N1CN(C(=O)C=C)CN(C(=O)C=C)C1,33.6%,76.3%,81.2%,15.3%,39.6%,13.7%,101%,85.8%
